Experimental data taken from PubChem BioAssay AID1275 (Emory University Molecular Libraries Screening Center, 2008).
The campaign covered roughly 1,000 compounds. About 160 (16%) were called active. No rule for the calls is given here. The list shows a part of the results.

Each molecule was assayed against Neutrophil cytosol factor 1 (Homo sapiens) (UniProt P14598) (assay: p47phox binding inhibitors, dose response, biochemical, NADPH oxidase regulatory subunit, fluorescence polarization (AID 1275)). Conditions: at 12.5 µM.
Chain of Neutrophil cytosol factor 1 (Homo sapiens) (P14598 whole entry, looked up): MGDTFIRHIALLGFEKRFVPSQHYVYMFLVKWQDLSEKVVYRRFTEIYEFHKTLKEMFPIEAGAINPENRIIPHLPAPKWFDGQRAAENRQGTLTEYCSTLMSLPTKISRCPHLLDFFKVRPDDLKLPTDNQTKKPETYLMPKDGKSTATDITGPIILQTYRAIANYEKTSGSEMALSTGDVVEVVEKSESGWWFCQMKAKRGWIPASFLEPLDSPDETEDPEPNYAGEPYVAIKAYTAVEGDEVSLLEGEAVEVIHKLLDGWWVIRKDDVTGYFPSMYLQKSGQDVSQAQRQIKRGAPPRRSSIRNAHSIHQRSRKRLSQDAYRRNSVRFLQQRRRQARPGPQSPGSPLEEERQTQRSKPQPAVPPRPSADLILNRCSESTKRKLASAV

Structure (SMILES) | percent of control, lower = inhibition
O=C1NC(=O)N(Cc2ccc(F)cc2)C(=O)/C1=C\c1ccc(N2CCCC2)cc1 | -40.7 (active)
